A selection: hits, their analogues and other compounds. The true share with any hit is near 20%.
Pf growth 96h – Primary qHTS for delayed death inhibitors of the malarial parasite plastid, 96 hour incubation. P. falciparum luciferase reporter growth, 96 h. Potency, µM (top dose mostly 28.7 µM), without a hit: at the highest dose activity change, negative = inhibition, actives largely listed as inhibitors. 320,000 compounds, 6.9% hits. AID 504834, 2011; also: potency is read from the fitted curve at half-maximal effect; % is scaled to controls: 0 for no effect and ±100 for the full control effect
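Delayed-death screen, second-generation endpoint: infected erythrocytes, 2% hematocrit, 0.05% parasitemia final; 96 hours at 37 C, 5% CO2; luciferase detection reagent; luminescence decrease equals reduced growth.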
CHX counter – Cycloheximide Counterscreen for Small Molecule Inhibitors of Shiga Toxin; max response, %; cell reporter, cycloheximide protein synthesis inhibition counterscreen; 300,000 compounds, 12% hits; in the data active = max response mostly above about 13%, no sharp cut-off; inactive = mostly below about 14%; also: read at 38.3 µM for the half of the compounds with a filed dose; 0% is about no effect
Pf growth 48h – Primary qHTS for delayed death inhibitors of the malarial parasite plastid, 48 hour incubation; P. falciparum luciferase growth in erythrocytes, 48 h; Potency, µM (series often up to 28.7 µM), for the others: at the top dose activity change, negative = inhibition, usual class: inhibitors; 310,000 compounds, 5.9% hits; also: potency is read from the fitted curve at half-maximal effect; % is scaled to controls: 0 for no effect and ±100 for the full control effect
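Read-out is firefly luciferase luminescence from an integrated reporter in P. falciparum, so falling signal marks reduced parasite growth. Infected erythrocytes were at 2% hematocrit and 0.1% parasitemia (final) in Albumax-supplemented RPMI 1640.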
Shiga inhibitor – A qHTS for Small Molecule Inhibitors of Shiga Toxin; Vero cells, Shiga toxin protein synthesis inhibition reporter; inhibition, % at 38.7 µM; 290,000 compounds, 9.2% hits; AID 2315, 2010; in the data active = inhibition mostly above about 28%, no sharp cut-off; inactive = mostly below about 43%; also: 0% is about no effect
HCMV antiviral – qHTS Assay for inhibitors of the human cytomegalovirus (HCMV) | HFF cells, HCMV-luciferase reporter, 72 h; stronger effect = lower value | activity change, negative = inhibition, % at 57.5 µM | 410,000 compounds, 4.5% hits | AID 1259415, 2018; in the data active = activity change below about -60%; inconclusive = no clear call, values can overlap the other calls; inactive = above about -39%; also: % is scaled to controls: 0 for no effect and ±100 for the full control effect
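Cell-based, HFFs, 1000 cells/well, 16 h 37C; cpds in DMSO + HCMV-luc, MOI 1 PFU/cell; 72 h 37C; OneGlo luminescence after 5 min RT; norm. to buffer vs Salinomycin 10uM.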
An asterisk follows results filed as active; [ ] = dose if it differs, or a comment. Unless noted, calls follow the shape of the dose curve; as a rule, active = well fitted inhibition curve with a large enough effect; inconclusive = small, poorly fitted or top-dose-only effect, or another doubt; inactive = no such curve, though single readings can be large or run the other way.

Nc1ccc(-c2nnn(Cc3ccccc3F)n2)cc1 was read as Pf growth 96h inconclusive, CHX counter 32.2*, Pf growth 48h 58.7%, Shiga inhibitor 55.0* and HCMV antiviral 2.3.
Screening COc1ccc(CNC(=O)C2CCC(CNS(=O)(=O)c3ccccc3)CC2)cc1 (stereo not given) returned Pf growth 96h 0.0%, CHX counter 0.7, Pf growth 48h 3.7µM*, Shiga inhibitor 2.6 and HCMV antiviral 17.8.
`Cc1cc(C)nc(-n2nc(C)cc2NC(=O)CNCc2ccccc2)n1` gave Pf growth 96h 3.9%[5.75 µM], CHX counter -4.7, Pf growth 48h 6.7%, Shiga inhibitor 10.6 and HCMV antiviral 46.9.
For C=C(C)CSc1nc2nc(C)cc(C)n2n1 the results were Pf growth 96h 7.8%, CHX counter 18.3, Pf growth 48h 16.7%, Shiga inhibitor 17.4 and HCMV antiviral 18.1.
For Cc1c(C(=O)Cc2ccccc2)n(C)c2ccccc12 the results were Pf growth 96h 1.8%, CHX counter 25.1*, Pf growth 48h -13.2%, Shiga inhibitor 26.6 and HCMV antiviral 9.5.
For O=C1c2ccccc2C(c2nnnn2-c2ccc3c(c2)OCCO3)N1CCOc1ccccc1 (stereo not given) the results were HCMV antiviral -22.9.
For O=C(NCCc1ccc(Cl)cc1)C12CC3CC(CC(O)(C3)C1)C2 the results were Pf growth 96h -2.3%, CHX counter 19.3*, Pf growth 48h 19.7%, Shiga inhibitor 16.7 and HCMV antiviral 45.9.
For O/N=C/c1ccc2ccccc2n1 the results were Pf growth 96h 105.9%, CHX counter 49.6*, Pf growth 48h 150.9%, Shiga inhibitor 106.5* and HCMV antiviral 96.7.
Screening CCc1c(C(=O)NCCc2cccc(C)c2)[nH]c(C)c1C(C)=O returned Pf growth 96h inconclusive, CHX counter 5.0, Pf growth 48h -26.9%, Shiga inhibitor 38.5 and HCMV antiviral -16.7.
For COCC(C)n1c(C)cc(C(=O)CN2C(=O)NC(Cc3c[nH]c4ccccc34)C2=O)c1C (stereo not given) the results were Pf growth 96h 5.22µM*, CHX counter -1.2, Shiga inhibitor 34.5 and HCMV antiviral -6.5.
Screening CCN(CC)c1nc(-c2ccccc2)nc2c1sc(=S)n2CC returned Pf growth 96h 235.9%, CHX counter 10.2, Pf growth 48h inconclusive, Shiga inhibitor 20.9 and HCMV antiviral -6.2.
COc1ccc(CN2CCCC(C(=O)Nc3cccc(-n4cccn4)c3)C2)c(F)c1 (stereo not given) was read as Pf growth 96h 45.8%, CHX counter -0.7, Pf growth 48h inconclusive, Shiga inhibitor -11.9 and HCMV antiviral -32.5.
CC(C)(CCCCCCCCCCC(C)(C)CC(=O)O)CC(=O)O was read as CHX counter -3.0 and Shiga inhibitor -2.4.
`CN1CCN(C(=O)c2cc(-c3cccc(Cl)c3)on2)CC1` gave Pf growth 96h 11.4%, CHX counter 33.8*, Pf growth 48h 65.7%, Shiga inhibitor 41.5 and HCMV antiviral 52.2.
For CCc1c(C)sc2c1CCN(C(=O)Nc1ccccc1C(=O)OC)C2c1ccc(F)cc1 (stereo not given) the results were HCMV antiviral -1.0.
COc1ccc(C(=O)COC(=O)c2cccnc2Cl)c(OC)c1 was read as Pf growth 96h -24.6%, CHX counter 38.3*, Pf growth 48h 130.8%, Shiga inhibitor 72.0* and HCMV antiviral -0.5.
For O=C(c1ccccc1)c1ccc2nc(Nc3ccccc3Cl)c3nncn3c2c1 the results were HCMV antiviral -5.6.
`Cc1ccc(NS(=O)(=O)c2ccc(-c3ccc(=O)[nH]n3)o2)cc1N(C)C` gave Pf growth 96h -12.9%, CHX counter 44.4*, Pf growth 48h 18.4%, Shiga inhibitor 60.1* and HCMV antiviral -23.1.
Screening Cc1c(C)[n+](=O)c2c(n1[O-])C(Br)CCC2Br (stereo not given) returned Pf growth 96h 7.8%, CHX counter -2.6, Pf growth 48h 3.3%, Shiga inhibitor 14.3 and HCMV antiviral 27.5.
C=CCSc1nc2ccccc2n1S(=O)(=O)c1ccc(C)cc1 was read as Pf growth 96h 28.7%, CHX counter 20.6*, Pf growth 48h 20.0%, Shiga inhibitor 18.9 and HCMV antiviral 50.9.
O=C(Nc1cccc(-c2nc3ccccc3s2)c1)c1cc(=O)c2ccccc2o1 was read as Pf growth 96h 90.1%, CHX counter 14.5, Pf growth 48h 65.9%, Shiga inhibitor 30.5* and HCMV antiviral -13.9.
Screening Cc1ccccc1NC(=O)NCCc1c[nH]c2ccccc12 returned Pf growth 96h -3.3%, CHX counter 10.1, Pf growth 48h 20.1%, Shiga inhibitor 13.5 and HCMV antiviral -23.9.
Screening O=C(O)CCC(=O)N1CCN(S(=O)(=O)c2cccs2)CC1 returned Pf growth 96h 8.1%, CHX counter 7.6, Pf growth 48h 10.0%, Shiga inhibitor -5.0 and HCMV antiviral -6.6.
For COC(=O)c1cccc(C(=O)Nc2ccc(C)cc2Br)n1 the results were Pf growth 96h 177.9%, CHX counter 38.2*, Pf growth 48h 57.1%, Shiga inhibitor 64.9* and HCMV antiviral 53.9.
O=C(Nc1cccc(-c2nc3ccccc3[nH]2)c1)c1ccco1 was read as Pf growth 96h 14.7µM*, CHX counter 16.9, Pf growth 48h inconclusive, Shiga inhibitor 41.6* and HCMV antiviral 18.9.
`COc1cccc(C(=O)Nc2cc(-c3cn4cccnc4n3)ccc2C)c1` gave Pf growth 96h inconclusive, CHX counter -2.0, Pf growth 48h -23.1%, Shiga inhibitor -27.5 and HCMV antiviral inconclusive.
`O=c1c2cc(N3CCOCC3)ccc2[nH]c(=S)n1CCc1ccccc1` gave Pf growth 96h inconclusive, CHX counter 13.7, Pf growth 48h inconclusive, Shiga inhibitor 11.1 and HCMV antiviral 46.6.
Screening Cc1ccc(NC(=O)C2CCCN(S(=O)(=O)c3cccc4nsnc34)C2)c(C)c1 (stereo not given) returned HCMV antiviral -24.2.
Screening COc1cc(C(O)c2nc(-c3cc4ccccc4o3)cs2)ccc1F (stereo not given) returned HCMV antiviral -76.6*.
Screening CCn1ncc(CN2CCC(Oc3cc(C(=O)NC4CC4)ccc3OC)CC2)c1C returned Pf growth 96h 1.04µM*, CHX counter -1.9, Pf growth 48h -3.5%, Shiga inhibitor -8.1 and HCMV antiviral 17.8.
For CCOC(=O)C1=C(C)Nc2[nH]c(=O)[nH]c(=O)c2C1c1cccs1 (stereo not given) the results were Pf growth 96h -0.1%, CHX counter -6.9, Pf growth 48h 20.5%, Shiga inhibitor -12.1 and HCMV antiviral 34.3.
`COc1ccc(C2CC2/C(=N/O)c2ccccn2)cc1` (stereo not given) gave Pf growth 96h -49.0%, CHX counter 20.8*, Pf growth 48h 325.7%, Shiga inhibitor 107.7* and HCMV antiviral -2.7.
CCOC(=O)N1CCC(NC(=O)C2CCN(C(=O)c3cc4oc(C)cc4n3Cc3c(F)cccc3Cl)CC2)CC1 was read as Pf growth 96h 42.3%, CHX counter -4.8, Pf growth 48h inconclusive, Shiga inhibitor -4.0 and HCMV antiviral -1.5.
Screening CCSc1ccc([C@@H]2[C@@H]3C(=O)N(CC)C(=O)[C@@H]3[C@]3(C(=O)OC)CCCCN23)cc1 returned Pf growth 96h -100.0%, Pf growth 48h -90.7% and HCMV antiviral -26.5.
`CC/C(=N\NC(=O)c1ccc2c(c1)OCO2)c1ccccc1` gave Pf growth 96h inconclusive, CHX counter 37.4*, Pf growth 48h 63.3%, Shiga inhibitor 46.0* and HCMV antiviral 28.8.

Screening results from PubChem BioAssay.
